High-throughput results as filed in PubChem.
An excerpt weighted towards active compounds, which were near 8% of everything screened.
FBPA coupling cs – qHTS Assay for Inhibitors of Fructose-1,6-bisphosphate Aldolase from Giardia Lamblia: Coupling assay counterscreen. activity change, negative = inhibition, % at 58.2 µM, hits read low. coupling enzyme system counterscreen, AmpLite Red fluorescence. hit rate 0.67% among 290,000; in the data active = activity change below about -30%
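Coupling enzymes only (glyceraldehyde-3-phosphate) + compound, at 57.5 uM final, 10 min RT; add substrate/coupling/AmpLite Red mix, 20 min RT; fluorescence ex 525/em 598 nm. Actives flag coupling-system interference.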
TSHR antag – Antagonists of the Thyroid Stimulating Hormone Receptor: HTS campaign. Thyrotropin receptor (Homo sapiens), P16473. TSHR-expressing cells, TSH-stimulated cAMP HTRF, 2 h; active compounds read low. activity change, negative = inhibition, % at 11.5 µM. hit rate 0.2% among 330,000;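 active = activity change below a set negative limit, meaning inhibition stronger than a set level, cut at about -70% in these data; inconclusive = activity change between two set negative limits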
Target sequence (P16473 whole entry, looked up): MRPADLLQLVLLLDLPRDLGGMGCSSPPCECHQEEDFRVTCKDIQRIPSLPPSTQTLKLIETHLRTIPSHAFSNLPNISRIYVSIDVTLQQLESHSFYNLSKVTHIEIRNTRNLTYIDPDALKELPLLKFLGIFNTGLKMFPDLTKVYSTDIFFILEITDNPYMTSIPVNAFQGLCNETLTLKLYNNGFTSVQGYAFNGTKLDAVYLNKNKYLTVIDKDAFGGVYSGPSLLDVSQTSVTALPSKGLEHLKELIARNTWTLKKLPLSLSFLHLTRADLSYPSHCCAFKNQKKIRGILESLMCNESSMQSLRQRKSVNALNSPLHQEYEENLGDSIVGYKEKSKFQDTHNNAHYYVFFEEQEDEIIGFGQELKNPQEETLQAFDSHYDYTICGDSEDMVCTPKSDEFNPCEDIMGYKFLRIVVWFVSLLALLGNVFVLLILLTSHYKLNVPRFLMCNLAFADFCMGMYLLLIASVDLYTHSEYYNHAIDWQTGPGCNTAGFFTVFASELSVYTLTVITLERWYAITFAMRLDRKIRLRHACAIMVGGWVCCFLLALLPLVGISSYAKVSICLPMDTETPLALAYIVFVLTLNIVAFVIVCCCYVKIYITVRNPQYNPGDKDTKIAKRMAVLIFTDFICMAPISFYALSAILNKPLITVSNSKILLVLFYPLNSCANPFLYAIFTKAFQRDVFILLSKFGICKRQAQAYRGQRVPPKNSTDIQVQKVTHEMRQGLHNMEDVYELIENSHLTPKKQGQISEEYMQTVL
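Inhibition of cAMP made by TSHR-expressing cells under TSH stimulation (4nM final, EC80; 2 h, 37 deg C) is quantified with a one-step lysis HTRF kit, anti-cAMP cryptate versus cAMP-d2.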
ELG1 repair inh – qHTS screen for small molecules that inhibit ELG1-dependent DNA repair in human embryonic kidney (HEK293T) cells expressing luciferase-tagged ELG1; HEK293T ELG1-luciferase reporter, luminescence, 16 h; DNA damage induced by 5-fluorouridine; Potency, µM (series often up to 46.1 µM), for inactives: at the highest dose activity change, negative = inhibition, most hits filed as inhibitors; hit rate 2.3% among 330,000; AID 504467, 2011; also: potency is read from the fitted curve at half-maximal effect; nearly all actives have a fitted effect of over 55% in size
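Step one: seed 2,000 cells per well. Step two: pin-transfer compound or DMSO alongside 5-fluorouridine. Step three: incubate 16 hr, 37 °C, 5% CO2. Step four: add ONE-Glo, wait 30 min, read luminescence.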
Gal4-VP16 FLuc – VP16 counterscreen qHTS for inhibitors of ROR gamma transcriptional activity | Drosophila S2 Gal4-VP16 UAS-luciferase, luminescence, 20 h | hit rate 3.5% among 310,000 | Potency, µM (top dose mostly 53.6 µM), for the others: at the top dose activity, negative = inhibition, most hits filed as inhibitors;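 also: Gal4-VP16 expression switched on by copper sulfate through the metallothionein promoter; potency is read from the fitted curve at half-maximal effect; nearly all actives have a fitted effect of over 50% in size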
RORgamma inh – qHTS for inhibitors of ROR gamma transcriptional activity; Nuclear receptor ROR-gamma (Mus musculus), P51450; Drosophila S2 Gal4-RORgamma UAS-luciferase reporter, 20 h; Potency, µM (top dose mostly 53.6 µM), for inactives: at the highest dose activity change, negative = inhibition, usual class: inhibitors; hit rate 5.4% among 310,000; AID 2551, 2010; also: potency is read from the fitted curve at half-maximal effect; nearly all actives have a fitted effect of over 60% in size
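Using a luciferase readout, inhibitors were identified by reduced reporter activity in Drosophila cells coexpressing a copper-inducible Gal4–ROR gamma fusion and UAS-driven Photinus luciferase, incubated 20 hr after 700 uM copper sulfate.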
Active calls of the source: *; ? = inconclusive; . = not tested or not shown; [ ] = dose if it differs, or a comment. Unless noted, calls follow the shape of the dose curve; as a rule, active = well fitted curve in the direction sought with a large enough effect; inconclusive = small, poorly fitted or top-dose-only effect, or another doubt; inactive = no such curve, though single readings can be large; an effect the other way counts as inactive or inconclusive. % is scaled to controls: 0 for no effect and ±100 for the full control effect.

SMILES	FBPA coupling cs	TSHR antag	ELG1 repair inh	Gal4-VP16 FLuc	RORgamma inh
O=C(NCC1CCCCC1)c1cccc(S(=O)(=O)N2CCCC2)c1	.	-7.3	-2.0%	.	.
CNc1nc2c(c(=O)n(C)c(=O)n2C)n1Cc1ccccc1	-0.6	-17.6	-2.4%	?	-7.6%
Cc1cccc(/C=N/Nc2cc(N3CCOCC3)nc(N3CCOCC3)n2)c1	-1.5	-15.6	7.31µM*	?	38.8%
CCOC(=O)Cn1c2[n+](c3ccccc31)CC(O)CS2 (stereo unspecified)	5.8	4.5	-4.4%	-1.1%	-42.5%
Cc1ccc2cc3cc(C(=O)NC4CCCCC4)oc3nc2c1	.	3.5	?	?	0.562µM*
COc1cc(C(=O)NCCNc2nc3ccc(C)cc3cc2C#N)cc(OC)c1OC	0.5	-5.4	14.6µM*	-5.5%	-20.8%
CCCCCC(=O)N/N=C(\C)c1ccc(NC(=O)c2ccco2)cc1	1.1	2.1	?	-11.4%	-14.9%
COc1cccc2cc(C(=O)NCCN3CCOCC3)c(=O)oc12	0.0	-3.7	10.4%	-1.4%	-3.0%
COc1ccc(C(=O)Nc2ccc3ncccc3c2)cc1	-6.0	6.3	?	?	?
O=C(COc1cccc(Cl)c1)NNC(=S)Nc1ccccc1	1.5	-11.1	12.4%	1µM*	0.891µM*
CCNc1nc(ON=C(C)C)nc(N(C)C)n1	5.0	8.3	2.5%	0.3%	14.1µM*
S=c1[nH]nc(COc2ccccc2)n1/N=C/C=C/c1ccccc1	4.5	-13.7	12.6%	4.47µM*	?
COCCn1c(Br)nc2c1c(=O)n(C)c(=O)n2C	0.9	4.2	6.2%	-5.1%	-2.4%
COc1ccc(OC)c(/C=C/C(=O)c2ccc3c(c2)OCCO3)c1	1.1	3.8	-14.8%	-24.7%	10µM*
C=C(C)COc1ccc(-c2n[nH]c(C)c2-c2ccc(OC)cc2)c(O)c1	-5.0	-6.8	-41.4%	?	2.24µM*
CCc1ccc(/C=C2\SC(=S)N(CCCC(=O)Nc3ccccn3)C2=O)cc1	-1.3	-1.4	-18.4%	1.41µM*	0.282µM*
Cc1ccc(-c2nc(P(=O)(c3ccccc3)c3ccccc3)c(N3CCOCC3)o2)cc1	0.2	9.7	-23.2%	15.8µM*	3.55µM*
CC(=O)N1c2ccc(S(=O)(=O)N3CCCC(C(=O)Nc4ccc(F)cc4)C3)cc2CC1C (stereo unspecified)	0.6	-3.1	?	?	?
COc1cc(C(O)c2nc3ccccc3s2)cc(OC)c1OC (stereo unspecified)	-2.5	-12.6	-6.4%	10µM*	?
COc1ccc(C(=O)Nc2ccc(N3CCN(C)CC3)cc2)cc1	1.4	-5.0	?	3.5%	-25.2%[1.91 µM]
CCN(CC)CCCNC(=O)c1[nH]c2ccccc2c1Sc1ccc(Cl)cc1	-0.7	4.6	-15.7%	-9.6%	-44.4%
O=C(Nc1ccccc1O)c1cccc(NC(=O)c2ccco2)c1	-0.9	10.4	11.6µM*	?	?
COC(=O)c1cn[nH]c1NC(=S)Nc1ccc(C)cc1Cl	-0.5	-5.7	?	3.55µM*	2.82µM*
NNc1nc2cccnc2n(CCNc2ncc(C(F)(F)F)cc2Cl)c1=O	-1.2	9.2	?	2.2%	10µM*
O=c1c2cc(Br)ccc2nc(-c2ccc([N+](=O)[O-])cc2)n1O	-5.0	-9.5	?	7.9%	?
Oc1cncc(Cc2ccccc2)c1	0.2	-9.5	0.8%	3.5%	-18.8%
COc1cc(NC(=S)NCc2ccco2)cc(OC)c1	3.3	-4.1	5.0%	4.2%[0.365 µM]	5.62µM*
Cc1ccc(OCc2nnc(SCC(=O)c3ccccc3)n2Cc2ccco2)cc1	-1.2	-1.3	?	-4.3%	-30.5%
O=C(Nc1ncc(Cc2ccccc2)s1)c1cccs1	4.4	2.6	?	?	0.0%[10 µM]
O=C(Nc1cccn(Cc2c(F)cccc2Cl)c1=O)NC1CCCCC1	-35.2*	-5.7	?	-10.2%	?
